# Compound activity deposited in PubChem by several laboratories.
# In the library only some 1.8% were active in any assay of this set; here they are far more common.
# APOBEC3A inh: APOBEC3A ssDNA deaminase inhibitors, primary screen, selectivity assay for APOBEC3G inhibitor project, biochemical, FAM/TAMRA oligo cleavage fluorescence; recombinant A3A, FAM/TAMRA ssDNA deamination fluorescence; inhibition, % at 20 µM; actives 0.41% (n = 330,000);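 active = at least 40% inhibition at 20 µM here, with at most 30% in a related deaminase screen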
# Target sequence (P31941 whole entry, looked up): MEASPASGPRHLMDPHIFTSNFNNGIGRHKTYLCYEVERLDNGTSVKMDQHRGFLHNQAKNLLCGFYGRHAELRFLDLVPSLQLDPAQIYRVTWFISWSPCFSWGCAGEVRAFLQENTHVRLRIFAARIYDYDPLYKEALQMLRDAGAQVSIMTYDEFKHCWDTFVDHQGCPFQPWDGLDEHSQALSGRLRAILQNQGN
# VLA-4 inh: inhibition in human VLA-4 binding assay, primary screen, VLA-4 allosteric modulator project, MLPCN library, flow cytometry, VLA-4 expressing cells; inhibition, % (about 7 µM as worked out from the volumes in the protocol); Integrin alpha-4 (Homo sapiens), P13612; actives 0.2% (n = 330,000); ligand binding flow cytometry; in the data active = inhibition above about 50%
# CendR NRP1 mod: modulators of CendR peptide binding to NRP-1, primary screen, biochemical, fluorescence polarization, uHTS; Neuropilin-1 (Homo sapiens), O14786; FAM-RPARPAR peptide binding to NRP-1; inhibition, % at 25 µM; actives 0.85% (n = 360,000);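 active = inhibition or corrected inhibition above about 18%, plus a signal ratio from 0.5 to 1.5, limit read from the data, passing the limit was not always enough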
# MIN6 prolif: inducers of MIN6 beta-cell proliferation, primary screen, ATP luminescence, uHTS | MIN6 cells proliferation, ATPlite luminescence, 48 h; cells starved in 0.2% serum; 100% = growth in 10% serum | proliferation, % at 10 µM | actives 0.29% (n = 330,000) | AID 2380, 2010;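 active = compounds whose signal lies at least 3.5 SD above the mean of all wells on their plate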
# APOBEC3G inh: APOBEC3G DNA deaminase inhibitors, primary screen, biochemical, fluorescence, single-stranded DNA substrate, uHTS. DNA dC->dU-editing enzyme APOBEC-3G (Homo sapiens), Q9HC16. recombinant A3G, ssDNA deamination FAM/TAMRA fluorescence. inhibition, % at 20 µM. actives 0.28% (n = 330,000);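 active = inhibition of at least 40% at 20 µM, with no more than 30% in the related APOBEC3A deaminase screen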
# Target sequence (Q9HC16 whole entry, looked up): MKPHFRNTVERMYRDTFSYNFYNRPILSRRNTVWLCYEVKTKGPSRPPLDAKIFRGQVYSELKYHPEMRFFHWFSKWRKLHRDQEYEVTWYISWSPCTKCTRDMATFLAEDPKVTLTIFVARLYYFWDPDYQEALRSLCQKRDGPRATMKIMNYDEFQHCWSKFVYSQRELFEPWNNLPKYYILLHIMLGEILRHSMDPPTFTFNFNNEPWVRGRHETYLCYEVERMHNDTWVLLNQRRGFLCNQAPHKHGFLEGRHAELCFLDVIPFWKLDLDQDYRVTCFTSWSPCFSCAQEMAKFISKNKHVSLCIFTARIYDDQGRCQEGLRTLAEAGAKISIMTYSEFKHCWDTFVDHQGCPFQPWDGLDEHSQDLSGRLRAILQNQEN
# A3A conf: APOBEC3A deaminase inhibitors, retest, confirmation, selectivity assay for APOBEC3G inhibitor project, biochemical, single concentration, fluorescence readout; inhibition, % at 20 µM; AID 493151, 2011; actives 63% (n = 1,400); shares compounds with APOBEC3A inh; recombinant A3A, ssDNA deaminase UDG fluorescence assay;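 active = inhibition reaching a set limit, 80% of the first screen's cutoff, at 20 µM in any replicate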
# UDG ctr A3A: E. coli UDG inhibitors, confirmation, counter-screen for APOBEC3A inhibitor project, biochemical, single concentration, fluorescence, FAM/TAMRA oligo; 1,000 tested, under 10 active; inhibition, % at 20 µM; UDG counterscreen, FAM/TAMRA uracil oligo fluorescence; shares compounds with APOBEC3A inh; AID 504714, 2011; call rule not given here
# A number is an active result; 0 = inactive; - = no result given.
SMILES,APOBEC3A inh,VLA-4 inh,CendR NRP1 mod,MIN6 prolif,APOBEC3G inh,A3A conf,UDG ctr A3A
COc1ccccc1CNC(=O)CN(C)Cc1ccc(SC)cc1,0,0,0,0,0,-,-
CCCCC(Sc1nc(C)c(Cc2ccccc2)c(=O)[nH]1)C(=O)O (centres undefined),0,0,0,0,0,-,-
CSc1cccc(NC(=O)C2CC(=O)N(Cc3ccccc3)C2)c1 (centres undefined),52,0,0,0,0,0,-
CCOC(=O)c1sc(=S)n(-c2ccccc2)c1N,0,0,0,0,0,-,-
COc1cccc(NC(=O)CN(C)C(=O)c2cccc(NS(=O)(=O)c3ccc(Br)cc3)c2)c1,-,-,0,-,-,-,-
CC1=CC(C)C(CN(CCC[N+](C)(C)C)C(=O)Nc2ccccc2)C(C)C1 (centres undefined),58.1,0,0,0,0,27.8,0
O=C(Nc1cccc(-c2nnn(CC(=O)N3CCc4ccccc4C3)n2)c1)C1CCC1,0,0,0,0,0,-,-
COC(C(=O)Nc1ccnn1C1CCN(Cc2nccs2)CC1)c1ccccc1 (centres undefined),0,0,0,0,0,-,-
Cc1ccc(-c2n[nH]c(=S)n2/N=C/c2cccs2)cc1,0,0,0,0,0,-,-
COCCN(CCOC)Cc1c(O)ccc2c1O/C(=C\c1ccco1)C2=O,56,0,0,0,0,27,0
CCc1ccc(CNc2ccc3c(c2)ncn3C(C)(C)C)cc1,0,0,0,0,0,-,-
Cc1cc(NC(=O)C2CC(=O)N(c3ccccc3Cl)C2)no1 (centres undefined),0,0,0,0,0,-,-
Cc1nc2ccc(C(=O)O)cc2c2c1CC(C)S2 (centres undefined),43.0,0,0,0,0,46.2,0
CCOCc1cnc(C)nc1NCC(=O)c1c(C)[nH]c2cc(C)ccc12,55.8,0,0,0,0,64.2,0
CNC(=O)CN(CCc1ccccc1)S(=O)(=O)c1ccc(OC)cc1,45,0,0,0,0,0,-
Cc1[nH]oc(=O)c1N=Nc1ccc2[nH]c(=O)[nH]c2c1,0,0,0,0,0,-,-
Cc1cc(C)cc(N2CC(c3nc4ccccc4n3C)CC2=O)c1 (centres undefined),58.4,0,0,0,0,45.9,0
Cc1ccccc1NC(=O)C1c2cccc[n+]2CC(=O)N1c1c(C)cccc1C (centres undefined),40,0,0,0,0,0,-
Cc1onc(-c2ccccc2Cl)c1C(=O)Nc1ccc(Cl)cn1,59.7,0,0,0,0,0,-
CCCCN(C(=O)c1ccco1)C1CCS(=O)(=O)C1 (centres undefined),65,0,0,0,0,0,0
CC1(c2nnc(-c3cccc(Cl)c3)o2)CC(c2ccc(OC(F)(F)F)cc2)=NO1 (centres undefined),0,0,0,0,0,-,-
O=C(O)Cc1ccc(S(=O)(=O)N2CCCC2)s1,49,0,0,0,0,51,0
O=C(/C=C\c1ccc(-c2ccccc2)o1)c1ccccc1,48.0,0,0,0,0,11.1,0
Cc1ccc(NC(=O)c2c(-c3ccccc3Cl)noc2C)nc1,0,0,0,0,0,-,-
CC[n+]1cc(-c2ccccc2)nc(N2CCOCC2)n1,50.8,0,0,0,0,66.7,-
SMILES,APOBEC3A inh,VLA-4 inh,CendR NRP1 mod,MIN6 prolif,APOBEC3G inh,A3A conf,UDG ctr A3A
O=C(C[C@@H]1C/C=C\C[C@H](Cc2ccc(F)cc2)C(=O)OC[C@H]2CCCN2C1=O)N[C@H](CO)Cc1ccccc1,0,0,0,0,0,-,-
CN1CCN(c2nnc(-c3ccccc3)c(-c3ccccc3)n2)CC1,66.0,0,0,0,0,27.0,0
CCOc1cc(/C=C(\C#N)C(=O)NCC2CCCO2)ccc1OCC(N)=O (centres undefined),50.8,0,0,0,0,43.3,0
COc1ccc(-c2nc(CN3CCN(c4ccccc4OC)CC3)c(C)o2)cc1,0,0,0,0,0,-,-
Cc1cccc(C)c1OC(=O)c1ccccc1,-,-,0,-,-,-,-
Cc1n(C)c2cc(Cl)ccc2[n+]1Cc1ccccc1,78.3,0,0,0,0,65.0,0
Cc1ccc2nc(C)cc(C(=O)N3CCCC(N4CCN(c5ccccc5C)CC4)C3)c2c1 (centres undefined),0,0,0,0,0,-,-
NC(=O)c1cc(-c2ccccc2)nc(N2CCOCC2)n1,0,0,0,0,0,-,-
CCC(=O)c1ccc(OCC(=O)Nc2cc(S(=O)(=O)N3CCCCC3)ccc2N2CCN(CC)CC2)cc1,55,0,0,0,0,66,0
CSCCC(NC(=O)c1ccccc1Cl)C(=O)NNC(=O)c1ccncc1 (centres undefined),0,0,0,0,0,-,-
CCOc1ccccc1NC(=O)C1C2CCC(O2)C1C(=O)O (centres undefined),0,0,0,0,0,-,-
COc1ccc(S(=O)(=O)N(CCc2ccccc2)CC(=O)NC(C)C)cc1,50,0,0,0,0,48,0
O=C1N=C(N2CCCC2C(=O)O)S/C1=C\c1ccco1 (centres undefined),43.7,0,0,0,0,19.2,0
CCOc1ccc(NC(=O)c2cc(C3CC3)nc3c2cnn3C(C)C)cc1OC,51,0,0,0,0,0,-
CCC(C)N(C(=O)COc1ccc(Cl)c2cccnc12)C1CCS(=O)(=O)C1 (centres undefined),61.6,0,0,0,0,0,-
Cc1cccc(C)c1NC(=O)CSc1nnc(NC(=O)c2ccccc2C(=O)O)s1,63.8,0,0,0,0,0,-
C[N+]1(CCn2ccc3ccccc32)CCCCC1,63,0,0,0,0,68,0
Cc1ccc(C)c(NC(=O)Cn2ccn(-c3ccc4c(c3)OCO4)c(=O)c2=O)c1,0,0,0,0,0,-,-
O=C(NC1=NCCS1)C1CCN(S(=O)(=O)c2cc([N+](=O)[O-])ccc2Cl)CC1,53,0,0,0,0,53,0
CC12CCC(C[N+](C)(C)C1)C2(C)C (centres undefined),65,0,0,0,0,69,0
COC(=O)/C=C/c1ccc2c(c1)S(=O)(=O)N(c1cccc(OC)c1)[C@H]2CC(=O)OC,0,0,0,0,0,-,-
C/C(CC(=O)Nc1ccc(Cl)c(Cl)c1)=N\NC(=O)C(=O)N1CCCCC1,62,0,0,0,0,16,0
